LASV entry inh – blocks Lassa virus binding or cell entry. Lassa virus pseudotyped entry inhibition, cell-based qHTS. Potency, µM (top dose mostly 49.2 µM), most hits filed as inhibitors. hit rate 4.1% among 18,000
Marburg entry – blocks Marburg virus binding or cell entry. hit rate 6.5% among 18,000. Marburg virus pseudotype entry/binding inhibition, cell-based. Potency, µM (highest dose often 49.2 µM), hits mostly inhibitors
Of the large screens only hits and unclear results are named; the others gave an inactive call; ! = not active in a repeat. Most compounds without a hit are left out; they make up all but 8.6% or so of the library. The call rests on the fitted dose curve; tested in HEK293 cells.

O=c1nc2ccccc2c2n1C[C@H](CN1CCN(c3ccccc3)CC1)N2	none
C=COC[C@H]1CN2[C@H](c3ccc(Br)cc3)[C@H](C)CC[C@H]2C(=O)O1	none
COC(=O)CC=C[C@H](C)[C@H](Cc1ccccc1Br)OC	none
CN(Cc1cnc2nc(N)nc(N)c2n1)c1ccc(C(=O)N[C@H](CCC(=O)O)C(=O)O)cc1	Marburg entry 32µM
Cc1ccc(C#C[C@@H]2C=C[C@H](Oc3ccc4c(c3)OCO4)[C@@H](CO)O2)c(C)c1	none
C=CCC1=C(C)C(OC(=O)C2C(C=C(C)C)C2(C)C)CC1=O (centres undefined)	LASV entry inh 28µM, Marburg entry inconclusive
C[C@H]1CN(c2ccccc2)C(=O)[C@H]1CC(=O)Nc1ccc(Br)cc1	none
O=C(OCCN1CCCCC1)C(O)(c1ccccc1)c1ccccc1	none
CCc1ccccc1OC[C@@H](O)CN[C@H]1CCCc2ccccc21	LASV entry inh 28µM, Marburg entry 8.9µM
CC(C)OC(=O)[C@H](C)NC(=O)N1CCc2nc(-c3ccccc3)c3c(c2C1)CO[C@@H](C)C3	none
CCCCC(O)c1ccccc1 (centres undefined)	none
C[N+](C)(C)CC#CCOC(=O)Nc1cccc(Cl)c1	none
CCCC1O[C@@H]2C[C@H]3[C@@H]4CCC5=CC(=O)C=C[C@]5(C)[C@H]4[C@@H](O)C[C@]3(C)[C@]2(C(=O)CO)O1 (some centres undefined)	none
COC(=O)N[C@@H](c1cccs1)C(C(C)=O)C(=O)OC (some centres undefined)	none
CCCCN1CC(COc2ccccc2)Oc2cc(Br)ccc2S1(=O)=O (centres undefined)	Marburg entry inconclusive
C=CCCCN1C(=O)NC(c2ccccc2)C(C(=O)OC)=C1C (centres undefined)	none
COCC1=C2c3ccccc3[C@H](C[N+](=O)[O-])C(C(=O)OC)(C(=O)OC)C[C@@H]2n2c(=O)n(-c3ccccc3)c(=O)n2C1	LASV entry inh 7.1µM!
OC(CCN1CCCC1)(c1ccccc1)C1CCCCC1 (centres undefined)	Marburg entry 15.8µM
CC(C)(C)N1C(=O)[C@@H]2[C@H]3[C@H](O)[C@H](O)CC(=NOCc4ccccc4)[C@H]3CC[C@H]2C1=O	none
CC(C)C(=O)OCC(=O)[C@@]12O[C@H](C3CCCCC3)O[C@@H]1C[C@H]1[C@@H]3CCC4=CC(=O)C=C[C@]4(C)[C@H]3[C@@H](O)C[C@@]12C	LASV entry inh 28µM, Marburg entry inconclusive
CCN1C(=NCc2cccc(Cl)c2)N[C@@H](CCc2ccccc2)[C@H](C(=O)OC)[C@H]1C	none
CCCC(=O)O[C@]1(C(=O)CCl)[C@@H](C)C[C@H]2[C@@H]3CCC4=CC(=O)C=C[C@]4(C)[C@@]3(F)C(=O)C[C@@]21C	LASV entry inh inconclusive, Marburg entry 7.94µM
CN(Cc1ccccc1)Cc1ccccc1	none
COc1ccc(C(OCCN2CCC[C@@H](C(=O)O)C2)(c2ccc(OC)cc2)c2ccc(OC)cc2)cc1	LASV entry inh 6.31µM
c1ccc2c(c1)Sc1ccccc1N2C[C@@H]1CN2CCC1CC2	none
O=C(Nc1cccc(Cl)c1)OCC#CCCl	Marburg entry 11µM
COCCN1C(=NCCc2cccnc2)NC(c2ccccc2)C(C(=O)OC)=C1C (centres undefined)	LASV entry inh inconclusive
CN1CCCC(CC2c3ccccc3Sc3ccccc32)C1 (centres undefined)	LASV entry inh inconclusive, Marburg entry 7.94µM
COC(=O)C1=C[C@H]([C@@H](C)[C@H](OC)c2ccccc2Br)[C@H]2[C@H]1c1ccccc1N2C	none (no result: LASV entry inh)
CC(=O)OC1CC2C(C)(C)C(O)CC[C@@]2(C)C2CC[C@@]3(C)C(c4ccoc4)OC(=O)C4O[C@@]43[C@]12C (some centres undefined)	LASV entry inh inconclusive, Marburg entry 13µM
CCN1C(=O)NC(c2ccco2)C(C(C)=O)=C1C (centres undefined)	none
COc1cc(-c2cc(C)c3cccc(OC)c3n2)cc2c1OCCN(C(=O)CCn1ccc(C)n1)C2	LASV entry inh 35µM
CC(CN(C)C)CN1c2ccccc2Sc2ccc(C(F)(F)F)cc21 (centres undefined)	LASV entry inh 31.6µM, Marburg entry 10µM
NC(=O)c1cccc(Nc2nccc(Nc3cccc(F)c3)n2)c1	none
CN1CCN(c2ncnc3ccc(-c4ccccc4C#N)cc23)CC1	none
Nc1ccn([C@@H]2O[C@H](CO)[C@@H](OP(=O)(O)O)[C@H]2O)c(=O)n1	none
COc1ccc(C(=O)Nc2ccccc2CCC2CCCCN2C)cc1 (centres undefined)	Marburg entry inconclusive
O=C1CCCC2=C1[C@H]1O[C@](CCCCN3C(=O)c4ccccc4C3=O)(Cc3c1ccc1ccccc31)O2	none
CC=C(C)C(=O)O[C@H]1C(C)=C2[C@@H]3OC(=O)[C@@](C)(O)[C@@]3(O)[C@@H](OC(=O)CCC)C[C@](C)(OC(C)=O)[C@@H]2[C@@H]1OC(=O)CCCCCCC	LASV entry inh 40µM, Marburg entry 40µM
COCC1=C(C(=O)OC)C(c2ccccc2)N(C(C)=O)C(=O)N1 (centres undefined)	none
COC[C@H]1O[C@@H](c2c(OC)cc(OC)cc2OC)[C@H](OC)[C@@H](OC)[C@H]1OC	none
CC=CC1=CC2=CC(=O)C(C)(OC(=O)c3c(C)cc(O)cc3O)C(=O)C2=CO1 (centres undefined)	none (no result: LASV entry inh)
CCCCCCCCNS(=O)(=O)CCNCc1ccccc1	none
O=C1c2ccccc2C(=O)N1CCCC[C@]12Cc3ccccc3[C@H](O1)c1c(c3ccccc3oc1=O)O2	none
CC(=O)C1=C(C)N(Cc2ccccc2)C(=O)NC1c1ccc(Br)cc1 (centres undefined)	LASV entry inh inconclusive
CC(C)(C)OC(=O)N[C@@H](Cc1c[nH]c2ccccc12)C(=O)O	none
Oc1ccc(Cl)cc1Cc1ccccc1	LASV entry inh 25µM
CN1CCN(C2CN(Cc3ccccc3)S(=O)(=O)C2)CC1 (centres undefined)	none
COC(=O)[C@@H]1[C@@H](c2ccccc2)NC(=O)N(CCc2cc(OC)c(OC)c(OC)c2)[C@@H]1C	none
Cn1ccc2c(C=Cc3ccc(F)cc3)cc3c(c21)C1CCC3C1 (centres undefined)	none
COc1cc(O)c(C(=O)C=Cc2ccc3c(c2)OCO3)c(OC)c1	none
COc1ccc2cc1Oc1ccc(cc1)C[C@H]1c3cc(c(OC)cc3CCN1C)Oc1c(OC)c(OC)cc3c1[C@H](C2)N(C)CC3	LASV entry inh 13µM, Marburg entry 3.5µM
Cc1ccc2c(-c3ccnc(Nc4ccccc4)n3)c(-c3ccc(F)cc3)nn2n1	LASV entry inh inconclusive, Marburg entry 3.5µM
COc1ccccc1C1=C(Nc2ccccc2)C(=O)NC1=O	none
COc1cccc(-n2ncc3c(NN=Cc4ccncc4)ncnc32)c1	none
NS(=O)(=O)c1ccc(Nc2ncc(-c3ccccc3)o2)cc1	none
COc1ccc(CNc2nc(-c3ccccc3CN(C)C)nc3ccccc23)c(OC)c1	LASV entry inh inconclusive, Marburg entry 7.9µM
O=C1OC2(CCCCC2)CC2=C1[C@H]1O[C@](c3ccsc3)(Cc3c1ccc1ccccc31)O2	none
CCN(CC)CCNC(=O)c1cnn(-c2ncc3c(n2)-c2ccc(OC)cc2CC3)c1C	LASV entry inh inconclusive, Marburg entry 13µM
O=[S+]1([O-])C[C@H](N2CCN(CCO)CC2)[C@H](COCc2ccccc2)N1	none
CCN(CC)CCOc1ccc(Cc2ccccc2)cc1	Marburg entry 10µM
CC(=O)C1=C(C)C[C@@]2(CC1)C(=O)[C@H](Cc1ccccc1)N(Cc1ccccc1)S2(=O)=O	none
C[C@@H]1C=CCC(=O)N[C@@H](c2ccccc2)[C@H](C)C=CCC(=O)N[C@@H]1c1ccccc1	none

Bioassay records (PubChem BioAssay)
